We go through 107 molecules from PubChem BioAssay AID2289 (National Center for Advancing Translational Sciences (NCATS), 2010).

SMILES strings stand for the structures. Among all 340,000 compounds or so, about 3,300 (0.97%) were called active. About 9% were inconclusive and are not listed. Calls follow the shape of the dose curve; as a rule, active = well fitted inhibition curve with a large enough effect; inconclusive = small, poorly fitted or top-dose-only effect, or effect the other way; inactive = flat fitted curve, though single readings scatter. The list shows a part of the results.
Potency is read from the fitted curve at half-maximal effect.

The test in a line: qHTS Assay for Modulators of miRNAs and/or Inhibitors of miR-21. Also: nearly all actives have a fitted effect of over 55% in size. Particulars: HeLa miR-21-FLuc reporter, luciferase luminescence, 48 h; actives lower the signal. The method in brief: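 Luminescence from a firefly luciferase reporter carrying a miR-21 binding site downstream, stably expressed under a CMV promoter in HeLa cells that make miR-21 endogenously, reports miRNA modulation after 48 h compound exposure up to approximately 40uM final.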
In general terms: Quantitative high-throughput screening tests each substance at several concentrations.
As to `Clc1cccc(Cl)c1Cn1ccc(C2CC2)n1`, the Potency was 10.4 µM (active).
Next, `O=C(NCc1ccccc1)c1c[nH]c2cc3c(cc2c1=O)OCCO3`: 2.33 µM (active).
The figure for `Cc1ccc(N/C=C/c2onc(C)c2[N+](=O)[O-])cc1` is 0.185 µM (active).
Next, `Cc1cc(O)ccc1N/C=C/c1onc(C)c1[N+](=O)[O-]`: 1.04 µM (active); `O=C(c1ccc2ccccc2n1)N1CCN(c2ccccc2Cl)CC1`: 16.5 µM (active).
Consider `Oc1ccccc1N1CCN(c2ccc3ccccc3n2)CC1`, for which the Potency is 0.826 µM (active).
The figure for `CN(C)c1cnn(-c2ccccc2)c(=O)c1Cl` is 14.7 µM (active); for `CC(=O)Nc1ccc(OCC(O)Cn2ccnc2)cc1` (configuration not stated) it is 16.5 µM (active).
With `COc1ccc(-c2cnc3ccccc3n2)cc1NC(=O)CNC(=O)c1ccccc1`, the Potency was 6.56 µM (active).
Consider `CCOC(=O)c1ccc2c(c1)NCc1cccc(OC)c1O2`, for which the Potency is 3.29 µM (active).
Next, `CCN(CC)c1ccc(/C=N/N2CCOCC2)c(O)c1`: 2.93 µM (active); `COc1cccc(NC(=S)Nc2cc(C)cc(C)n2)c1`: 4.65 µM (active).
Next, `CSc1ccc(NC(=O)Nc2cc(C)ccn2)cc1`: 0.104 µM (active).
The figure for `Cc1cccc(NC(=O)Nc2cc(C)cc(C)n2)c1` is 0.736 µM (active).
For `Cc1ccc(NC(=O)Nc2cccc(C)n2)cc1`, the Potency is 2.07 µM (active).
Turning to `Cc1cc(C)nc(NC(=O)/C=C/c2ccccc2Cl)c1`, the Potency is 2.07 µM (active).
The figure for `CC(NC(=O)c1ccccc1NC(=O)c1ccco1)C(=O)O` (configuration not stated) is 6.56 µM (active).
Next, `Nc1nc(-c2ccc3ccccc3c2)cs1`: 1.65 µM (active); `CN(C)/C=N/c1nc(-c2ccc3ccccc3c2)cs1`: 1.31 µM (active).
The figure for `COc1ccc(-c2csc(N)n2)cc1F` is 9.27 µM (active); for `COc1ccc(-c2cn3cccc(C)c3n2)cc1F` it is 0.927 µM (active); for `COc1ccc(NC(=O)/C=C/c2ccccc2)cn1` it is 1.65 µM (active).
In the case of `CCOC(=O)c1ccc(OS(=O)(=O)c2ccccc2)c(OC)c1`, the Potency was 1.31 µM (active).
Next, `COc1ccc(/C=C/C(=O)Nc2ccccc2)cc1OC`: 4.14 µM (active); `COc1ccccc1NC(=S)N/N=C/c1ccc(O)cc1`: 0.736 µM (active); `Cc1cccc(/C(N)=N/OC(=O)c2ccc(F)cc2)c1`: 4.65 µM (active).
The figure for `CCN(CC)c1ccc(/C=N/NC(=O)Nc2ccccc2)cc1` is 4.14 µM (active).
With `COc1ccc(/C=C/C(=O)O/N=C(\N)c2ccccc2)cc1OC`, the Potency was 5.85 µM (active).
`COc1cc(/C=N/NC(=O)Nc2ccccc2)ccc1OC(C)=O`: the Potency is 8.26 µM (active).
Next, `CCCCCC(=O)N/N=C/c1ccc(N(C)C)cc1`: 13.1 µM (active).
The figure for `COc1ccc2c(c1)CC/C2=N\OC(=O)c1cccc(C)c1` is 4.14 µM (active); for `COc1ccc(C(=O)O/N=C(\N)c2cccc(C)c2)cc1OC` it is 8.26 µM (active); for `O=C(/C=C/c1ccccc1)Nc1cccnc1Cl` it is 1.85 µM (active).
Turning to `COc1ccc(C(=O)O/N=C(\N)c2ccccc2)cc1OC`, the Potency is 2.07 µM (active).
`CC(=O)Oc1ccc(/C=N/NC(=S)Nc2ccccc2)cc1`: the Potency is 0.656 µM (active).
Next, `Cc1ccccc1/C(N)=N/OC(=O)/C=C/c1ccccc1`: 5.21 µM (active); `C=CCn1cccc(C(=O)Nc2ccc(N(C)C)cc2)c1=O`: 4.65 µM (active).
The figure for `Clc1cccc(-c2cc3nc4c(c(NCc5ccco5)n3n2)CCCC4)c1` is 2.93 µM (active); for `Fc1cccc(CSc2ccc(-c3cccs3)nn2)c1` it is 4.14 µM (active).
The figure for `c1ccc(CSc2ccc(-c3cccs3)nn2)cc1` is 2.93 µM (active); for `c1ccc(CSc2ccc(-c3cccnc3)nn2)cc1` it is 6.56 µM (active); for `Cc1cccc(CSc2ccc(-c3cccs3)nn2)c1` it is 7.36 µM (active).
Regarding `Cc1cc(Nc2ccccc2)nc2cc(O)ccc12`, the Potency is 13.1 µM (active).
The figure for `COc1ccc(Nc2nc(C)c3ccccc3n2)cc1` is 3.29 µM (active); for `CCOc1ccc(Nc2cc(C)c3ccccc3n2)cc1` it is 18.5 µM (active).
The figure for `COc1ccc(Nc2cc(C)c3ccccc3n2)cc1` is 5.85 µM (active); for `O=[N+]([O-])c1nn(-c2ccc3c(c2)OCCO3)n(O)c1=NCc1ccc(F)cc1` it is 1.17 µM (active); for `COc1ccc(-n2nc([N+](=O)[O-])c(=NCc3ccc4c(c3)OCO4)n2O)cc1` it is 1.65 µM (active).
Next, `COc1ccc(-n2nc([N+](=O)[O-])c(=NCc3cccnc3)n2O)cc1`: 2.33 µM (active).
`Cc1ccc(CN=c2c([N+](=O)[O-])nn(-c3ccc4c(c3)OCCO4)n2O)cc1`: the Potency was 1.31 µM (active).
Consider `CCOC(=O)c1sc(NC(=O)C2CCC2)cc1C`, for which the Potency is 4.65 µM (active).
Next, `CCOC(=O)c1sc(NC(=O)c2ccccc2)cc1C`: 0.521 µM (active).
As for `CCOC(=O)c1sc(NC(=O)c2sccc2C)cc1C`, the Potency is 0.369 µM (active).
The figure for `COc1ccc2[nH]c(=O)c(CNc3ccccc3C)cc2c1` is 7.36 µM (active).
The figure for `O=C(N=Nc1c(O)n(Cc2ccccc2)c2ccccc12)c1ccc(O)cc1` is 6.56 µM (active).
As for `O=C(CSCc1c(F)cccc1F)Nc1ccccc1`, the Potency was 5.85 µM (active).
The figure for `O=C(CSCc1ccccc1)Nc1cccc(F)c1` is 13.1 µM (active); for `O=C(CSCc1ccccc1)Nc1ccc(F)c(F)c1` it is 14.7 µM (active).
Next, `Cc1ccc(NC(=O)CSCc2ccc(F)cc2)cc1`: 6.56 µM (active); `Cc1ccc(NC(=O)c2cccc3cccnc23)cc1`: 3.69 µM (active); `O=C(NCCc1ccccc1F)c1cccc2cccnc12`: 3.29 µM (active).
For the molecule `NC(=O)c1cccnc1Nc1cccc([N+](=O)[O-])c1`, the Potency was 6.56 µM (active).
Turning to `Cc1ccc(Nc2ncccc2C(N)=O)cc1`, the Potency was 1.65 µM (active).
In the case of `Cc1cc(Cl)ccc1Nc1ncccc1C(N)=O`, the Potency was 2.07 µM (active).
The figure for `Cc1ccc(Nc2ncccc2C(N)=O)cc1[N+](=O)[O-]` is 3.29 µM (active); for `CC(C)c1ccc(NC(=O)C2=NNC(=O)CC2)cc1` it is 2.33 µM (active); for `Cc1nn(-c2cccc([N+](=O)[O-])c2)c(N)c1-c1ccccc1` it is 4.14 µM (active).
`CCS(=O)(=O)c1ccc2oc(Nc3ccccc3Br)nc2c1`: the Potency is 2.07 µM (active).
The figure for `COC(=O)c1ccc(N2CCC(C)CC2)c(N)c1` is 4.14 µM (active); for `COc1ccc(Nc2nc(N)nc(CSC(=S)N3CCOCC3)n2)cc1` it is 16.5 µM (active); for `O=C(NC1CCCCC1)c1cc(-c2cccs2)on1` it is 2.93 µM (active).
The figure for `O=C(Cc1ccc(Cl)cc1)c1ccc(O)cc1` is 5.21 µM (active).
The figure for `Fc1cccc(/C=N/NC(=S)Nc2ccccc2Cl)c1` is 4.65 µM (active); for `Cc1cccc(NC(=O)C2Cc3ccccc3O/C2=N\O)c1` (configuration not stated) it is 14.7 µM (active); for `Cc1ccc(NC(=O)c2ccc(OC(=O)COc3ccc(Cl)cc3C)cc2)cc1` it is 1.47 µM (active).
For `Cc1cccc(-c2cc3nc(C)cc(C)n3n2)c1`, the Potency was 1.85 µM (active).
Next, `CCN1CCN(c2ccc(NC(=O)c3ccco3)cc2Cl)CC1`: 8.26 µM (active); `COc1cccc(/C=N/Nc2nc3ccccc3[nH]2)c1OC`: 2.93 µM (active); `c1ccc2nc(-c3ccc(-n4ccnc4)cc3)ccc2c1`: 0.826 µM (active).
For `N/C(=N\OC(=O)c1ccco1)c1ccc(Cl)cc1`, the Potency is 4.65 µM (active).
The figure for `N/C(=N\OC(=O)CSc1ccccc1)c1ccc([N+](=O)[O-])cc1` is 4.65 µM (active); for `O=C(/C=C/c1ccccc1[N+](=O)[O-])Nc1cccnc1` it is 7.36 µM (active).
Next, `O=C(NC(=S)Nc1ccc2c(c1)OCCO2)c1cccc(Br)c1`: 3.69 µM (active); `COc1cccc(-n2nnc(-c3nc(-c4cccs4)no3)c2N)c1`: 1.04 µM (active); `Cc1ccccc1NC(=O)c1ccc2[nH]c(C)c(C)c2c1`: 1.31 µM (active).
Next, `COc1ccc(C(=O)N[C@H](C(=O)Nc2nc3c(s2)CCCC3)C(C)C)cc1`: 2.93 µM (active); `COC(=O)c1ccc(-c2ccc(Cl)cc2)nc1C`: 1.47 µM (active).
Regarding `Nc1ccccc1C(=O)N/N=C1\C2CN3CCN(C2)CC1(c1ccccc1)C3`, the Potency was 7.36 µM (active).
Next, `O=c1[nH]c(COc2ccc(Br)cc2Cl)nc2ccccc12`: 2.61 µM (active).
As for `COc1ccc(NC(=O)c2cc(F)cc(F)c2)cc1Cl`, the Potency is 9.27 µM (active).
Next, `O=C(NCCCn1ccnc1)c1cc(-c2ccccc2)on1`: 16.5 µM (active); `COc1cccc2cc(CC(=O)c3ccc(C)cc3C)c(=O)oc12`: 11.7 µM (active).
The figure for `O=C(Nc1ccccc1)OCc1cc(-c2ccccc2Cl)on1` is 11.7 µM (active).
The figure for `COc1nccnc1NS(=O)(=O)c1ccc(NCc2cc(Br)ccc2O)cc1` is 18.5 µM (active).
On to `Nc1c(C(=O)N2CCCCC2)sc2nc3c(cc12)CCCC3`, for which the Potency was 1.31 µM (active).
Next, `Cc1ccc(/C=N/Nc2cccc(C(=O)O)c2)s1`: 0.104 µM (active); `CC1SCC(NC(=O)c2ccccc2Cl)CS1` (configuration not stated): 13.1 µM (active).
The figure for `CC(=O)Nc1ccc(/C=N/Nc2nc3ccccc3s2)cc1` is 0.185 µM (active).
For `COc1ccc(C(=O)C(OC(=O)c2ccccc2Cl)c2ccccc2)cc1` (configuration not stated), the Potency is 14.7 µM (active).
The figure for `O=C(O)c1cc(N/N=C/C(Cl)=C/c2ccccc2)ccc1Cl` is 0.233 µM (active); for `CCc1cc2c(SCC(=O)c3ccccc3)ncnc2s1` it is 8.26 µM (active); for `Cc1cc(NC(=O)CCC2CCCCC2)no1` it is 16.5 µM (active).
The figure for `Cc1ccc(O)c(NC(=S)NC(=O)CC(C)C)c1` is 5.85 µM (active); for `C=CCn1c(SCC(=O)Nc2ccc(-c3nc4ccc(C)cc4s3)cc2)nnc1-c1ccncc1` it is 8.26 µM (active); for `N#C/C(=C\c1cccs1)C(=O)Nc1nccs1` it is 7.36 µM (active).
Regarding `O=[N+]([O-])c1cc(/C=N/O)ccc1Oc1ccccc1Cl`, the Potency was 16.5 µM (active).
Next, `COc1ccccc1C(=O)NC1=NC(c2ccc(Br)cc2)CC(=O)N1` (configuration not stated): 1.85 µM (active).
